# Measurements published in PubChem BioAssay AID2284334 (EPA ToxCast).
# Records with an inconclusive call do not appear. Activity calls are given as the source filed them. How the source made its calls: active means hit-call score of the fitted dose curve at least 0.9, where 1 is the maximum; inconclusive means response in the unintended direction; inactive means score below 0.9.
# Biological target: human Peroxisome Proliferator-activated Receptor alpha (PPARa), PPARA (gene 5465) (UniProt Q07869)
# Experiment: ATG_hPPARa_EcoTox2: Attagene TRANS-FACTORIAL EcoTox-2 HepG2 Assay for human Peroxisome Proliferator-activated Receptor alpha (PPARa)
# Protocol: ATG_EcoTox2 is a cell-based, multiplexed assay created by modifying the existing Attagene TRANS-FACTORIAL system to include a panel of nuclear receptors from some or all the following species: human (Homo sapiens), african clawed frog (Xenopus laevis), rainbow trout (Oncorhynchus mykiss), japanese medaka (Oryzias latipes), and zebrafish (Danio rerio). The ECOTOX2-FACTORIAL format uses HepG2, a human liver cell line, with measurements taken at 24 hours after chemical dosing in a 24-well plate. ATG_hPPARa_EcoTox2 is one of 29 assay components calculated in the ATG_EcoTox2 assay. It is designed to make measurements of mRNA induction, a form of inducible reporter, as detected with fluorescence intensity signals by Reverse transcription polymerase chain reaction (RT-PCR) and Capillary electrophoresis technology.The assay endpoint ATG_hPPARa_EcoTox2 was analyzed in the positive analysis fitting direction relative to DMSO as the negative control and baseline of activity. Using a type of inducible reporter, measures of mRNA for gain-of-signal activity can be used to understand the reporter gene at the transcription factor-level as they relate to the gene PPARa. Furthermore, this assay endpoint can be referred to as a primary readout, because this assay has produced multiple assay endpoints where this one serves a reporter gene function. […]
# Sequence of human Peroxisome Proliferator-activated Receptor alpha (PPARa), PPARA (gene 5465) (Q07869 whole entry, looked up): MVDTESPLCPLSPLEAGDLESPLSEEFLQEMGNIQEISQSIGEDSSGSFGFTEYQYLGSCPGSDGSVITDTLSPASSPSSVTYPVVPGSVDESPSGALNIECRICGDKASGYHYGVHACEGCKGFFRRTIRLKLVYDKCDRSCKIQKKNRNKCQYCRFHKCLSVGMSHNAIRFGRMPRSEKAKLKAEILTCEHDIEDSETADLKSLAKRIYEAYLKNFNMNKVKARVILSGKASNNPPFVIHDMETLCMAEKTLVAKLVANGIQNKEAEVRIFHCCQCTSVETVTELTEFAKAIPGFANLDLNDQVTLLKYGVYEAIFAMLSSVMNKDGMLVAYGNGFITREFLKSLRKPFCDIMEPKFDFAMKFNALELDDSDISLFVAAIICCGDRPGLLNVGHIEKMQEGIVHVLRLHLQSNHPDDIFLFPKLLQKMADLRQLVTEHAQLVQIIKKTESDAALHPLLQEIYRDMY
row,SMILES,AC50
1,O=S(=O)(O)C(F)(F)C(F)(F)C(F)(F)C(F)(F)C(F)(F)C(F)(F)F,23 µM (active)
2,O=C(O)C(F)(F)C(F)(F)C(F)(F)C(F)(F)C(F)(F)C(F)(F)C(F)(F)F,11.4 µM (active)
